E-sel TNF inh = E-selectin induction blockers in HUVEC – imaging, immunofluorescence, high content, primary screen | HUVEC TNFa-induced E-selectin immunofluorescence | inhibition, % at 2 µM | 120,000 compounds, 0.71% hits | AID 1246, 2008;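 active = inhibition above the batch mean plus 3 SD, and confirmed as a hit on visual image review, cut at about 43% in these data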;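 note: 0% = TNF-stimulated DMSO wells and 100% = unstimulated control wells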
PLAP act = PLAP enzyme activators, biochemical, luminescence, HTS; Alkaline phosphatase, placental type (Homo sapiens), P05187; purified PLAP enzyme, luminescent substrate read-out; active compounds read high; activation fold at 20 µM; 96,000 compounds, 1.2% hits; AID 696, 2007; in the data active = activation fold above about 2
Target sequence (P05187 whole entry, looked up): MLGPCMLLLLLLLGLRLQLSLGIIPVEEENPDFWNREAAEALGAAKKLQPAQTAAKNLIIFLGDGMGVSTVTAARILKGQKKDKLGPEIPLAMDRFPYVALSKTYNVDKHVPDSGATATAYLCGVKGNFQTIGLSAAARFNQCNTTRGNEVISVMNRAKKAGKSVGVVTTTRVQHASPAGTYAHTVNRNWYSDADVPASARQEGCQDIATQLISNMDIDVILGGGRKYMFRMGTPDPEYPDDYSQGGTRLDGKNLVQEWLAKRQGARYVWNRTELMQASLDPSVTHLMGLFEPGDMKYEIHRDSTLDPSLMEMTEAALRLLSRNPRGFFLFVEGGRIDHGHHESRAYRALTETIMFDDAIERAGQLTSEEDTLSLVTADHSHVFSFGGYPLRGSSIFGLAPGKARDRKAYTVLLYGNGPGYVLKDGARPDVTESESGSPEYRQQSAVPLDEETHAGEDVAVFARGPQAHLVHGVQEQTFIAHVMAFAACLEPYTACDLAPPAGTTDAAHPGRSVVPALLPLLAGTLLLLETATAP
HUVEC tox TNFa = cytotoxicity in TNFa-stimulated HUVEC, primary screen, cytotoxicity control for VCAM1 expression modulator project, imaging, Hoechst nuclei count. HUVEC TNFalpha-stimulated, Hoechst cell count. cell count reduction, % at 2 µM. 93,000 compounds, 0.17% hits. AID 848, 2007;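 active = cell count reduction exceeding the screen mean by over 5 SD, scaled to untreated wells per plate, cut at about 78% in these data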;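 note: cells counted after 24 h of TNF alpha exposure following the 1 h pretreatment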
F-actin modifier = modifiers of F-actin cytoskeleton organization, primary screen, imaging, HUVEC, phalloidin staining, high-content imaging; inhibition, % at 2 µM; 91,000 compounds, 0.18% hits; HUVEC TNFa F-actin phalloidin imaging;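 active = inhibition above the batch mean plus 3 SD and confirmed as a hit by visual image inspection, cut at about 30% in these data, passing the limit was not always enough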
VCAM1 TNFa inh = inhibitors of TNFa-induced VCAM1 expression, primary screen, imaging, HUVEC, TNFa stimulus, immunofluorescence. HUVEC TNFa-induced VCAM-1 immunofluorescence, high-content imaging. inhibition, % at 2 µM. 95,000 compounds, 0.48% hits. AID 802, 2007;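 active = inhibition above the batch mean plus 3 SD, with images confirmed as a hit by eye, cut at about 37% in these data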;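 note: 0% = TNF-stimulated DMSO wells and 100% = unstimulated control wells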
* hit, by the source's call. Shown are actives, neighbours in structure and some others; about 2% of the full set was active somewhere.

For CC(=O)Nc1ccccc1C(=O)N1CCN(Cc2ccccc2)CC1 the results were E-sel TNF inh -1.
For CCOC(=O)CSc1nc2c(c(=O)[nH]c(=O)n2C)n1CCc1ccccc1 the results were E-sel TNF inh -11, PLAP act 0.9, HUVEC tox TNFa -2, F-actin modifier 3 and VCAM1 TNFa inh 8.
`O=C(Nc1nnc(-c2ccco2)s1)C1CC1` gave E-sel TNF inh 95*, PLAP act 0.8, HUVEC tox TNFa -7, F-actin modifier 12 and VCAM1 TNFa inh 3.
`NC(=O)c1c(NC(=O)C2c3ccccc3Oc3ccccc32)sc2c1CCCCC2` gave E-sel TNF inh 24.
For Cc1ccc2[nH]c3c(N4CCN(Cc5ccccc5)CC4)ncnc3c2c1 the results were PLAP act 2*, HUVEC tox TNFa -11, F-actin modifier 7 and VCAM1 TNFa inh 16.
For COc1cc(CN2CCN(c3cc(C)ccc3C)CC2)cc([N+](=O)[O-])c1O the results were E-sel TNF inh 0, HUVEC tox TNFa -2, F-actin modifier -10 and VCAM1 TNFa inh 6.
Screening CCOC(=O)N1CCC(N2CCN(S(=O)(=O)c3ccc(Cl)cc3)CC2)CC1 returned E-sel TNF inh 15, PLAP act 2*, HUVEC tox TNFa -1 and VCAM1 TNFa inh 6.
`Cc1ccc(C(=O)OCn2ncc(Cl)c(Cl)c2=O)cc1` gave E-sel TNF inh 100*, PLAP act 0.8, HUVEC tox TNFa 5, F-actin modifier -24 and VCAM1 TNFa inh 36*.
Screening COc1cccc(N2CC(C(=O)Nc3nnc(SCC(=O)c4ccccc4)s3)CC2=O)c1 (centres undefined) returned E-sel TNF inh 61*.
CC1c2c([nH]c3ccccc23)CCC1C(=O)O (centres undefined) was read as E-sel TNF inh -15.
`CCC(CC)NC(=O)CCCSc1nc2ccccc2[nH]1` gave E-sel TNF inh -3.
Screening Cn1c(CCN2CCCCC2)nc2cc(NC(=O)NC3CCCCC3)ccc21 returned PLAP act 1.3.
`CCOc1cc(N2CCOCC2)c(OCC)cc1NC(=O)CCS(=O)(=O)c1ccc(Cl)cc1` gave E-sel TNF inh 3, PLAP act 1.3, HUVEC tox TNFa 0, F-actin modifier -12 and VCAM1 TNFa inh -2.
Screening O=S(=O)(c1ccc(Cl)c(Cl)c1)c1snnc1-c1ccccc1 returned E-sel TNF inh 19, PLAP act 0.5, HUVEC tox TNFa 48, F-actin modifier 5 and VCAM1 TNFa inh 96*.
Screening COc1ccc2c(c1)[nH]c1c(N3CCN(Cc4ccc5c(c4)OCO5)CC3)ncnc12 returned E-sel TNF inh 3, PLAP act 1.9, HUVEC tox TNFa -56, F-actin modifier 9 and VCAM1 TNFa inh -6.
`O=C1CC(c2ccco2)Cc2nc(Nc3nc(-c4ccccc4)c4ccccc4n3)ncc21` (centres undefined) gave E-sel TNF inh -24, PLAP act 1.5, HUVEC tox TNFa -16, F-actin modifier -26 and VCAM1 TNFa inh 8.
COc1cccc(-c2cc3c(=O)n(-c4ccccc4)c(=S)[nH]c3s2)c1 was read as E-sel TNF inh 66*, PLAP act 1.1, HUVEC tox TNFa -30, F-actin modifier 27 and VCAM1 TNFa inh 18.
Screening CC(C(=O)NCC1CCCO1)n1cccc1C(=O)c1ccccc1 (centres undefined) returned E-sel TNF inh 13, PLAP act 1.1, HUVEC tox TNFa 0, F-actin modifier 11 and VCAM1 TNFa inh -6.
For CCN(CC)c1ccc(-c2nn3c(-c4n[nH]c5c4CCC5)nnc3s2)cc1 the results were E-sel TNF inh 3, PLAP act 1.3, HUVEC tox TNFa 55, F-actin modifier -26 and VCAM1 TNFa inh 48*.
`O=C(Nc1ccc(Cl)cc1)c1cccs1` gave E-sel TNF inh -44, PLAP act 1.3, HUVEC tox TNFa -5, F-actin modifier 8 and VCAM1 TNFa inh -18.
`COc1ccc(-n2cnc3sc(-c4ccccc4)cc3c2=O)cc1` gave E-sel TNF inh -43, PLAP act 1.1, HUVEC tox TNFa -9, F-actin modifier 11 and VCAM1 TNFa inh 8.
Cc1nccn1-c1ccc(C(F)(F)F)cc1NC=O was read as E-sel TNF inh 3, PLAP act 1, HUVEC tox TNFa -5, F-actin modifier 73* and VCAM1 TNFa inh -4.
Screening Nc1ccc(N2CCOCC2)cc1C(F)(F)F returned E-sel TNF inh -14.
`CCC(c1nnc(SCC(=O)Nc2ccc(C(=O)Nc3ccccc3OC)cc2)o1)N(C)C` (centres undefined) gave E-sel TNF inh -23, PLAP act 2.3*, HUVEC tox TNFa 14, F-actin modifier -11 and VCAM1 TNFa inh -4.
`Cc1ccc(N)cc1S(=O)(=O)N(C)C` gave E-sel TNF inh 55*.
COC(=O)c1cc2c(s1)CS(=O)C2 (centres undefined) was read as E-sel TNF inh 96*.
For COCCN(CC(=O)NC1CCCCC1)C(=O)/C=C/C(=O)c1ccc(OC)cc1O the results were E-sel TNF inh 89*.
CC(/C=C/c1ccco1)=N\NC(=O)c1cc(C)[nH]n1 was read as E-sel TNF inh 100*, PLAP act 1.8, HUVEC tox TNFa -18, F-actin modifier 61* and VCAM1 TNFa inh 3.
Screening Cc1nc(SCC(N)=O)c([N+](=O)[O-])[nH]1 returned E-sel TNF inh 63*.
CCOc1ccccc1NC(=O)NC1(C(=O)N2CCN3CCCC3C2)CCCCC1 (centres undefined) was read as E-sel TNF inh 24, PLAP act 2.1*, HUVEC tox TNFa -14, F-actin modifier -48 and VCAM1 TNFa inh 7.
Cc1ccc(O)c(-c2cc(C(F)(F)C(F)F)[nH]n2)c1 was read as PLAP act 2*, HUVEC tox TNFa -11, F-actin modifier 36 and VCAM1 TNFa inh 33.
CC(C)CC(c1nnnn1Cc1ccc2c(c1)OCO2)N1CCC(C(N)=O)CC1 (centres undefined) was read as E-sel TNF inh 10.
Cc1cc([N+](=O)[O-])ccc1N(C)C was read as E-sel TNF inh -5.
For COCCNCC(=O)Nc1ccccc1Sc1ccccc1 the results were E-sel TNF inh -41.
Screening Cc1noc(C)c1COc1ccc(C(=O)OCC(=O)Nc2c(C)n(C)n(-c3ccccc3)c2=O)cc1 returned E-sel TNF inh 10.
For Cc1nn(C)cc1C1C2=C(CC(C)(C)CC2=O)N(c2ccccc2)C2=C1C(=O)CC(C)(C)C2 the results were E-sel TNF inh -3, PLAP act 2*, HUVEC tox TNFa -15, F-actin modifier 11 and VCAM1 TNFa inh -2.
